The nature of test [1]: Viability qHTS for spleen associated tyrosine kinase inhibitor (SYKi) naive MV4-11 cells (AID 1963823). Also: nearly all actives have a fitted effect of over 40% in size. The gist of the method:
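SYKi-naive MV4-11 AML cells, 500 per well, were exposed to library compounds for 72 hr at 37 C, 5% CO2. Viability was then read by CellTiter-Glo luminescence after 10 min at room temperature.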

A short description of test [2]: Viability qHTS for spleen associated tyrosine kinase inhibitor (SYKi) drug resistant MV4-11 cells (AID 1963824). Also: nearly all actives have a fitted effect of over 35% in size. The method, boiled down: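 SYK-inhibitor-resistant MV4-11 AML cells were seeded at 500 per well onto compound and cultured 72 hours (37 °C, 5% CO2). CellTiter-Glo was then added, and after 10 min at room temperature, luminescence gave viability.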

Inconclusive results are not listed. A number with no mark means an inactive call. Activity calls are given as the source filed them. Calls follow the shape of the dose curve; as a rule, active = well fitted cell-killing curve with a large enough effect; inconclusive = small, poorly fitted or top-dose-only effect, or effect the other way; inactive = no such curve, though single readings can be large or run the other way.
Potency is read from the fitted curve at half-maximal effect.

For the compound `CC1=CC(=O)CC(C)(CO[C@@H]2O[C@H](CO)[C@@H](O)[C@H](O)[C@H]2O)C1(O)/C=C/C(C)=C/C(=O)O` (some centres not stated), the Potency result in test [1] and in test [2] was “inactive” in each case.

Regarding `COc1cc(/C=C/C(=O)N2CCN(CC(=O)N3CCCC3)CC2)cc(OC)c1OC`, the Potency entry in test [1] and in test [2] was “inactive” each time.

For the compound `CC(O)/C=C/C1(O)C(C)C(O)C(O[C@@H]2O[C@H](CO)[C@@H](O)[C@H](O)[C@H]2O)CC1(C)C` (some centres not stated), the Potency result in test [1] and in test [2] was “inactive” each time.

On to `C=C[C@H]1[C@H](O[C@@H]2O[C@H](CO)[C@@H](O)[C@H](O)[C@H]2O)OC=C(C(=O)OC)[C@H]1C[C@@H]1c2cc(O)c(O)cc2CCN1C(C)=O`, for which the Potency result in test [1] and in test [2] was “inactive” each time.

On to `CC(C)C(NC(=O)c1ccc(O)cc1)C(=O)N1CCCC1C(=O)Nc1c(O)cccc1C(=O)O` (configuration not stated), for which the Potency entry in test [1] and in test [2] was “inactive” each time.

For `Nc1nc(N)c2nc(-c3cccc(O)c3)cnc2n1`, the results for the Potency in test [1] and in test [2] were 1840 nM (active) and 2060 nM (active), respectively.

Turning to `CC1(C(=O)O)CCCC2(C)C3CCC4CC3(CCC12)CC4C(=O)O` (configuration not stated), the Potency entry in test [1] and in test [2] was “inactive” throughout.

With `COc1ccc2cc(-c3cc(-c4cc(Cl)cc(Cl)c4)nn3C(C)c3ccc(C(=O)NCCC(=O)O)cc3)ccc2c1` (configuration not stated), the Potency was 23100 nM (active) in test [1] and 25900 nM (active) in test [2].

Take `COc1ccc2c(c1)[C@@H]1C[C@]1(C(=O)N1[C@@H]3CC[C@H]1CN(C)C3)Cn1c-2c(C2CCCCC2)c2ccc(C(=O)NS(=O)(=O)N(C)C)cc21`: the Potency is 11600 nM (active) in test [1] and 7310 nM (active) in test [2].

As to `CC(=O)C=C=C1C(C)(C)CC(O[C@@H]2O[C@H](CO)[C@@H](O)[C@H](O)[C@H]2O)CC1(C)O` (some centres not stated), the Potency result in test [1] and in test [2] was “inactive” throughout.

For the compound `CC1(C)C(=O)CCC2(C)C1C(O)C=C1COC(=O)C12O` (configuration not stated), the Potency result in test [1] and in test [2] was “inactive” each time.

With `N#Cc1c(Oc2ccc(F)c(NC(=O)Cc3cccc(C(F)(F)F)c3)c2)ccc2nc(NC(=O)C3CC3)sc12`, the Potency in test [1] is 1460 nM (active); in test [2] it was 1640 nM (active).

As to `CC1=CC(=O)CC(C)(C)C1/C=C/C(C)OC1OC(COC2OCC(O)C(O)C2O)C(O)C(O)C1O` (configuration not stated), the Potency entry in test [1] and in test [2] was “inactive” in each case.

As for `COC1CC(O[C@H]2CC[C@@]3(C)C(CCC4C3[C@H](OC(C)=O)[C@@H](OC(=O)/C=C/c3ccccc3)[C@]3(C)C(C(C)=O)CC[C@]43O)C2)OC(C)C1OC1CC(OC)C(OC2CC(OC)C(OC3OC(C)C(OC4OC(CO)C(O)C(O)C4O)C(OC)C3O)C(C)O2)C(C)O1` (some centres not stated), the viability (% of control) in test [1] is 48.3% [at 9.25 µM]. In test [2], the viability, % of control is 45.7% [at 9.25 µM].

As for `C=C(C)C1CCC2(C(=O)O[C@@H]3O[C@H](CO[C@@H]4O[C@H](CO)[C@@H](O)[C@H](O)[C@H]4O)[C@@H](O)[C@H](O[C@@H]4O[C@@H](C)[C@H](O)[C@@H](O)[C@H]4O)[C@H]3O)CCC3(C(=O)O)C(CCC4C5(C)CCC(O)C(C)(C)C5CCC43C)C12` (some centres not stated), in test [1], the viability (% of control) is 84.2% [at 9.25 µM]. Moreover, the viability, % of control in test [2] is 114% [at 9.25 µM].

`CC(=O)O[C@@H]1CC2C(C)(C)C(=O)C=C[C@]2(C)C2CC[C@@]3(C)[C@H](c4ccoc4)OC(=O)[C@H]4O[C@]43[C@@]21C` (some centres not stated): the Potency in test [1] was 10000 nM (active); in test [2] it was 7090 nM (active).

For `CCC1=CC2CN(C1)Cc1c([nH]c3ccccc13)[C@@](C(=O)OC)(c1cc3c(cc1OC)N(C)[C@H]1[C@@](O)(C(=O)OC)[C@H](OC(C)=O)[C@]4(CC)C=CCN5CC[C@]31[C@@H]54)C2` (some centres not stated), the Potency in test [1] was 25.2 nM (active); in test [2] it was 12.6 nM (active).

For the compound `C/C=C(/C)C(=O)O[C@H]1C=C(CO)C(=O)[C@H](OC(=O)/C(C)=C/CO)[C@H]1C(C)C`, the Potency in test [1] is 2020 nM (active); in test [2], 1610 nM (active).

Consider `COC(=O)C1=CO[C@@H](O[C@@H]2O[C@H](CO)[C@@H](O)[C@H](O)[C@H]2O)C2C1C(=O)C[C@H]2C` (some centres not stated), for which the Potency result in test [1] and in test [2] was “inactive” throughout.

As to `NCCOCCOCCNC(=O)Cc1ccc(Nc2nc(NCc3ccc(F)cc3)nc(NCC3CCCCC3)n2)cc1`, the Potency in test [1] was 2310 nM (active); in test [2] it was 4610 nM (active).

As for `C=C1C(=O)O[C@@H]2[C@H]3C(C)=CC(=O)C3=C(C)CC[C@@H]12`, the Potency in test [1] was 2060 nM (active); in test [2], 651 nM (active).

Take `CC1(C)CC[C@]2(C(=O)O[C@@H]3O[C@H](CO)[C@@H](O)[C@H](O)[C@H]3O)CC[C@]3(C)C(=CCC4[C@@]5(C)C[C@H](O)[C@H](O[C@@H]6O[C@H](C(=O)O)[C@@H](O)[C@H](O)[C@H]6O)[C@@](C)(CO)C5CC[C@]43C)C2C1` (some centres not stated): the viability (% of control) in test [1] is 24.2% [at 9.25 µM]. Moreover, the viability, % of control in test [2] is 20.7% [at 9.25 µM].

For `CC(=O)OC1C[C@]2(C)C(O)CC(C)=C[C@H](OC(=O)c3ccc(O)cc3)C2[C@]1(O)C(C)C` (some centres not stated), the Potency result in test [1] was “inactive”. In addition, the Potency in test [2] was 6320 nM (active).

Consider `Nc1ncnc2c1ncn2CCNCCCCCO`, for which the Potency result in test [1] and in test [2] was “inactive” in each case.

Turning to `C/C=C(\C)C(=O)OC[C@H]1O[C@@H](O[C@H]2[C@@H](O[C@H]3O[C@H](COC(=O)/C(C)=C/C)[C@@H](O)[C@H](O)[C@H]3O[C@@H]3O[C@H](CO)[C@@H](O)[C@H](OC(=O)/C(C)=C/C)[C@H]3O)O[C@H](COC(=O)/C(C)=C/C)[C@@H](O)[C@@H]2O)[C@H](O)[C@@H](O)[C@@H]1O`, in test [1], the viability (% of control) was 81.6% [at 9.25 µM]. Besides, the viability, % of control in test [2] was 90.8% [at 9.25 µM].

Turning to `CC[C@H](CO)Nc1nc(Nc2cccc(-c3ccccn3)c2)c2ncn(C(C)C)c2n1`, the Potency is 2590 nM (active) in test [1] and 5170 nM (active) in test [2].

In the case of `CN1c2ccccc2C(=O)N2CCC3c4ccccc4NC3C21` (configuration not stated), the Potency was 2550 nM (active) in test [1] and 1800 nM (active) in test [2].

`CC1(CCOC2OC(CO)C(O)C(O)C2O)CCC23OC2(C1)C(O)CC1C(C)(C(=O)O)CCCC13C` (configuration not stated): the Potency result in test [1] and in test [2] was “inactive” in each case.

On to `N#Cc1ccc(C(=O)N2CCC3(CC2)N=C(N)c2c(F)ccc(F)c2N3)cn1`, for which the Potency result in test [1] and in test [2] was “inactive” in each case.

As for `CC1(C)CC[C@]2(C(=O)O[C@@H]3O[C@H](CO)[C@@H](O)[C@H](O)[C@H]3O)CC[C@]3(C)C(=CCC4[C@@]5(C)CC[C@H](O[C@@H]6O[C@H](C(=O)O)[C@@H](O[C@@H]7O[C@H](CO)[C@@H](O)[C@H](O)[C@H]7O)[C@H](O)[C@H]6O)C(C)(C)C5CC[C@]43C)C2C1` (some centres not stated), in test [1], the viability (% of control) was 78.7% [at 9.25 µM]. Besides, in test [2], the viability, % of control is 88% [at 9.25 µM].

Regarding `CC1=CC(=O)C2(OC3OC(C)C(O)C(OC(=O)/C=C/c4ccccc4)C3O)C=COC(OC3OC(CO)C(O)C(O)C3O)C12` (configuration not stated), the Potency entry in test [1] and in test [2] was “inactive” in each case.

Regarding `C[C@H]1CC[C@H]2[C@@H](C=C[C@@](C)(O)[C@]2(C)C(=O)CCO)C1`, the Potency result in test [1] and in test [2] was “inactive” in each case.

As for `NS(=O)(=O)c1ccc(S(=O)(=O)Nc2cccc3c(Cl)c[nH]c23)cc1`, the values for the Potency in test [1] and in test [2] were 235 nM (active) and 332 nM (active), respectively.

As for `COC(=O)[C@]12C(=O)C(C)=C(O)[C@@]1(C)C(C)=CC1[C@@]34CC[C@@H](OC(C)=O)C(C)(C)C3[C@H](C[C@]12C)OC4=O` (some centres not stated), the Potency result in test [1] and in test [2] was “inactive” each time.

Regarding `NCCCC[C@H](NC(=O)[C@@H]1Cc2ccccc2CN1C(=O)CCC(=O)c1ccccc1)C(=O)NCC(c1ccccc1)c1ccccc1`, the Potency in test [1] was 20600 nM (active); in test [2], 13000 nM (active).

Consider `COc1cc(Nc2nc3c(s2)CCCC3c2ccc(F)cc2)ccc1-n1cnc(C)c1` (configuration not stated), for which the Potency in test [1] was 3660 nM (active); in test [2], 4610 nM (active).

Values taken from PubChem BioAssay (NCATS).
